# Hits are enriched below; roughly 3.3% of the tested compounds scored in any of these assays.
# Sm TGR block – blocks Schistosoma mansoni thioredoxin glutathione reductase. Potency, µM (titrated, usually from 114 µM), for inactives: top-dose activity change, negative = inhibition, hits mostly inhibitors. purified TGR, DTNB reduction, TNB absorbance 405 nm. Q962Y6. 360,000 tested, 3% active; note: nearly all actives have a fitted effect of over 60% in size
#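 TGR 20 nM + NADPH 100 uM (dispensed conc.), cpd preinc 15 min RT; start with NADPH (500 uM addition) then DTNB (15 mM addition). Kinetic TNB absorbance, 405 nm filter. Four-parameter Hill fit across titration.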
# AmpC no deterg – blocks E. coli AmpC beta-lactamase in detergent-free assay. Potency, µM (series often up to 57.1 µM), for inactives: at the top dose activity change, negative = inhibition, hits mostly inhibitors. AmpC nitrocefin hydrolysis, absorbance 480 nm, 0.0001% Triton. 330,000 tested, 0.52% active. P00811;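 note: plate controls were no compound for no effect and no enzyme for full effect; nearly all actives have a fitted effect of over 20% in size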
# Target sequence (P00811 whole entry, looked up): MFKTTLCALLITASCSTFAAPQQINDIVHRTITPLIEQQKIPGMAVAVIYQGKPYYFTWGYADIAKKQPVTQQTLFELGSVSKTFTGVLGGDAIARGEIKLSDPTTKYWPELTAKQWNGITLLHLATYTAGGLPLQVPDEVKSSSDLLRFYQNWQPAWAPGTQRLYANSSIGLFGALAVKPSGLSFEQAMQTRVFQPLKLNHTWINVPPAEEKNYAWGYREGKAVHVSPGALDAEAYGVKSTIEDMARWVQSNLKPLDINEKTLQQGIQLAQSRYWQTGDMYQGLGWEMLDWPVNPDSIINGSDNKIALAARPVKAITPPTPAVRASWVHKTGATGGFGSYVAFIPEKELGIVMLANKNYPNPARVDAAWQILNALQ
#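 AmpC (5.3 nM in the dispensed reagent) in 20 mM phosphate pH 7.0 with 0.01% (detergent screen) or 0.0001% Triton X-100 was preincubated with compounds for 15 min at room temperature. Nitrocefin was then added from an 800 uM solution, and hydrolysis was followed at 480 nm.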
# AmpC detergent – blocks E. coli AmpC beta-lactamase in detergent assay | AmpC hydrolysis of nitrocefin, absorbance 480 nm, 0.01% Triton | Potency, µM (top dose mostly 114 µM), inactives show at the top dose activity change, negative = inhibition, usual class: inhibitors | 370,000 tested, 0.041% active | AID 485294;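 note: 0% = no-compound wells and -100% = no-enzyme wells; nearly all actives have a fitted effect of over 25% in size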
#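 AmpC (5.3 nM in the dispensed reagent) in 20 mM phosphate pH 7.0 with 0.01% (detergent screen) or 0.0001% Triton X-100 was preincubated with compounds for 15 min at room temperature. Nitrocefin was then added from an 800 uM solution, and hydrolysis was followed at 480 nm.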
# Starred values were filed as active, the others as inactive; ? = inconclusive; · = no result given; [ ] = remark or other dose. Calls come from the whole dose curve; as a rule, active = well fitted curve in the direction sought with a large enough effect; inconclusive = small, poorly fitted or top-dose-only effect, or another doubt; inactive = no such curve, though single readings can be large; an effect the other way counts as inactive or inconclusive. Unless noted, % is set by controls: 0 for no effect and ±100 for the full control effect; potency is the fitted concentration of half-maximal effect.
SMILES,Sm TGR block,AmpC no deterg,AmpC detergent
Cc1ccccc1OCCCC(=O)Nc1nccs1,7.9%,-25.8%,-8.3%
N#C/C(=C\c1cc2ccccc2nc1N1CCOCC1)C(=O)Nc1ccc(N2CCOCC2)cc1,2.1%,-22.4%,-15.0%
COc1cccc(NC(=O)Cn2c(=O)n(Cc3ccccc3)c(=O)c3c2c2cc(C)ccc2n3C)c1,0.7%,·,1.4%
COc1cc(NS(=O)(=O)c2ccc(NC(=S)NC(=O)C3CCCC3)cc2)nc(OC)n1,45.5%,15.8µM*,-1.4%
Cc1ccc2cc(/C=C(\C#N)C(N)=O)c(N3CCCCC3)nc2c1,-14.6%,17.1%,-7.3%
CN(CC(=O)Nc1ccc(Cl)cc1)C(=O)CCc1nc2sc3c(c2c(=O)[nH]1)CCCC3,-5.5%,-36.0%,-12.5%
COc1ccccc1-c1cc(NC(=O)COc2ccccc2Cl)n(-c2ccccc2)n1,7.4%,·,1.5%
Cc1sc2c(c1C)CN(CCN1CCOCC1)CN2C(=O)c1ccccc1,79.4µM*,27.4%,-1.4%
O=C(CCNS(=O)(=O)c1ccc(Cl)cc1)N1CCC2(O)CCCCC2C1 (configuration not stated),-0.4%,15.2%,39.8µM*
Cc1ccc(C(c2cccc(Br)c2)c2c(C)[nH]c3ccccc23)s1 (configuration not stated),25.1µM*,·,14.0%
Cc1ccc(S(=O)(=O)N[C@@H](C)C(=O)OCC(=O)N2c3ccccc3NC(=O)C2(C)C)cc1,-13.6%,-11.8%,-4.1%
Cc1nc(NCCc2ccc(O)cc2)c2nnn(Cc3ccccc3)c2n1,0.0%,-17.4%,-11.0%
COc1ccc2nc(NC(=O)c3nc(S(=O)(=O)Cc4ccccc4)ncc3Cl)sc2c1,3.9%,·,18.9%
CCOc1cc(/C=C2\C(=N)N3N=C(S(=O)(=O)CC)SC3=NC2=O)ccc1OC(=O)c1ccco1,-24.2%,?,-3.3%
Cc1ccc(S(=O)(=O)N2CCOC2CNC(=O)C(=O)NCc2ccccn2)cc1 (configuration not stated),0.3%,18.0%,1.5%
Cc1ccc(-c2nc(N)n(C(=O)c3ccco3)n2)cc1,1.7%,-11.8%,1.6%
O=C(/C=C/c1ccco1)NCC1CCCO1 (configuration not stated),5.01µM*,-2.6%,-13.9%
COc1ccc(C(=O)N/C(=C\c2ccccc2)C(=O)Nc2ccc(C(=O)NCC(=O)O)cc2)cc1,3.2%,-17.8%,-6.9%
COc1ccc(-c2noc3c2-c2nc(-c4ccc(Cl)cc4)sc2CC3)cc1,-9.3%,2.1%,-12.7%
CCc1ccc(C(C(=O)NCc2ccc(OC)cc2)N(CCOC)C(=O)Cc2cccs2)cc1 (configuration not stated),-15.2%,0.2%,-6.3%
Cc1cc(NC(=O)CSc2sc3c(O)cc(=O)[nH]c3c2C#N)ccc1Br,?,14.1µM*,7.0%
O=C(NCc1ccccc1)C(=O)NCC(c1ccco1)S(=O)(=O)c1ccccc1 (configuration not stated),?,·,1.2%
Cc1ccc(C(=O)Nc2ncc(Cc3ccc(F)cc3)s2)o1,2.0%,31.6µM*,?
N#Cc1c(SCc2ccccc2)sc(C(=O)c2ccccc2)c1N,?,-24.6%,-0.1%
COC(=O)c1cc(S(=O)(=O)C(C)C)c(S(C)=O)s1 (configuration not stated),35.5µM*,-17.2%,-0.1%
SMILES,Sm TGR block,AmpC no deterg,AmpC detergent
c1ccc(-c2nc3nc4ccccc4nc3n2Cc2ccco2)cc1,10µM*,20.4%,-14.2%
COc1ccc(C(=O)Nc2sc3c(c2C(=O)NCc2ccco2)CCCC3)cc1OC,-17.0%,-2.2%,-0.9%
Cc1cccc2nc(=S)n(C(=O)c3ccco3)n12,22.4µM*,-14.9%,-3.7%
O=C(NNC(=S)NC(=O)c1ccccc1[N+](=O)[O-])c1ccccc1Cl,1.4%,-19.7%,?
CCOc1ccccc1CN1CCc2nc(N3CCN(C)CC3)ncc2C1,1.4%,·,12.6%
COc1ccccc1NC(=O)c1ccc(NC(=O)COC(=O)c2ccc(O)cc2)cc1,-3.2%,-43.8%,-0.6%
COc1ccc(S(=O)(=O)N2CCN(c3nn(C)c(=O)n(C)c3=O)CC2)cc1,1.2%,11.6%,3.5%
CCOc1ccc(C(=O)Nc2cccc(C(=O)OCc3cc(=O)n4cc(C)sc4n3)c2)cc1,2.9%,·,8.5%
O=C(NCCN1CCCC1)c1ccc(Cn2c(=S)[nH]c3ccc(Br)cc3c2=O)cc1,-7.4%,-5.1%,4.4%
O=C(O)C(CO)(c1ccccc1)c1ccccc1,0.0%,-4.4%,-11.0%
CN(CC(=O)NCc1ccc(Cl)cc1)S(=O)(=O)c1cccc2cccnc12,4.2%,-2.3%,-5.1%

# Screening results (PubChem)
